FMDV antiviral = antivirals against foot and mouth disease virus. FMDV antiviral cell-based qHTS. Potency, µM (doses to about 57.9 µM), for the others: at the highest dose activity change, negative = inhibition, actives largely listed as inhibitors. 410,000 tested, 1.2% active; calls by dose curve; tested in HEK293T cells; also: read-out not given here; nearly all actives have a fitted effect of over 45% in size
Giardia FBPA inh-1 = inhibitors of Giardia lamblia fructose-1,6-bisphosphate aldolase. A8B2U2. purified Giardia FBPA. Potency, µM (titrated, usually from 59.6 µM), inactives show top-dose activity, negative = inhibition, actives largely listed as inhibitors. 290,000 tested, 0.71% active. AID 2451; also: nearly all actives have a fitted effect of over 55% in size
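Giardia FBPA (40 nM reagent) was preincubated 10 min at RT with compound (up to 57.5 uM final), then substrate plus GAPDH/TPI/NAD/arsenate coupling system with diaphorase/resazurin was added; resorufin fluorescence (525/598 nm) was read after 20 min.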
VACV Venus inh = inhibitors of vaccinia virus (Venus reporter); Vaccinia virus Venus reporter expression, fluorescence; Potency, µM (doses to about 36.5 µM), for inactives: at the highest dose activity change, negative = inhibition, actives largely listed as inhibitors; 330,000 tested, 0.46% active; AID 720580; calls by dose curve; tested in A549 cells; also: nearly all actives have a fitted effect of over 30% in size
VACV mCherry inh = vaccinia inhibition (mCherry reporter); Potency, µM (top dose mostly 36.5 µM), for the others: top-dose activity change, negative = inhibition, hits mostly inhibitors; 310,000 tested, 0.63% active; Vaccinia virus mCherry reporter infection, fluorescence; calls by dose curve; tested in A549 cells; also: nearly all actives have a fitted effect of over 35% in size
Giardia growth = inhibitors of Giardia lamblia growth. shares compounds with Giardia FBPA inh-1. 1,500 tested, 5% active. Giardia lamblia trophozoite growth inhibition. Potency, µM (top dose mostly 57.5 µM), for inactives: at the top dose activity change, negative = inhibition, most hits filed as inhibitors;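 also: trophozoites exposed to compound for 48 h at 37 °C; nearly all actives have a fitted effect of over 70% in size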
Mammal cell tox = toxic to mammalian cells in Giardia aldolase counter-screen | shares compounds with Giardia FBPA inh-1 | 1,500 tested, 4% active | Potency, µM (top dose mostly 57.5 µM), for the others: top-dose viability change, negative = toxicity, most hits filed as inhibitors | mammalian cell viability counter-screen, qHTS;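 also: Chinese hamster ovary cells used as mammalian cytotoxicity surrogate; viability measured as cellular ATP by luminescence; compound exposure lasted 48 h before reading; nearly all actives have a fitted effect of over 60% in size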
Giardia FBPA inh-2 = confirmation of Giardia fructose-bisphosphate aldolase inhibitors; Potency, µM (doses to about 57.5 µM), for inactives: at the top dose activity change, negative = inhibition, hits mostly inhibitors; shares compounds with Giardia FBPA inh-1; 1,500 tested, 5% active; purified Giardia aldolase enzyme activity, qHTS; AID 2787; also: nearly all actives have a fitted effect of over 45% in size
Rabbit aldolase = blocks rabbit muscle aldolase in Giardia aldolase selectivity test; shares compounds with Giardia FBPA inh-1; Rabbit muscle FBPA enzyme inhibition, selectivity counter-screen; Potency, µM (highest dose often 57.5 µM), for inactives: at the top dose activity, negative = inhibition, usual class: inhibitors; 1,500 tested, 4% active; also: nearly all actives have a fitted effect of over 60% in size
Target sequence (P00883 whole entry, looked up): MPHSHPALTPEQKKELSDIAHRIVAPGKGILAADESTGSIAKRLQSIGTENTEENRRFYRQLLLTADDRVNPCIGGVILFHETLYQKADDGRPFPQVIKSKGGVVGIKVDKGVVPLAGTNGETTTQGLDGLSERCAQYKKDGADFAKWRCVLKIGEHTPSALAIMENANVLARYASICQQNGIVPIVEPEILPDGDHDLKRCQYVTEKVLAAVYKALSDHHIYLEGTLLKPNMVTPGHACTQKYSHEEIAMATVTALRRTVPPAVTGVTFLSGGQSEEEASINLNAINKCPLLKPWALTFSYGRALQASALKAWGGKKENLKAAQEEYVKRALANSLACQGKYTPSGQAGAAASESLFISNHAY
GAPDH coupling = counter-screen for Giardia aldolase inhibitors: GAPDH coupling enzyme | 1,500 tested, 6% active | shares compounds with Giardia FBPA inh-1 | AID 2795 | Potency, µM (titrated, usually from 57.5 µM), inactives show at the top dose activity change, negative = inhibition, actives largely listed as inhibitors | GAPDH coupling enzyme counterscreen, biochemical, qHTS; also: nearly all actives have a fitted effect of over 55% in size
Numbers without * were called inactive; i = inactive; ? = inconclusive; . = no result given; [ ] = remark or other dose. In the library only some 2.2% were active in any assay of this set; here they are far more common. Unless noted, calls follow the shape of the dose curve; as a rule, active = well fitted curve in the direction sought with a large enough effect; inconclusive = small, poorly fitted or top-dose-only effect, or another doubt; inactive = no such curve, though single readings can be large; an effect the other way counts as inactive or inconclusive. % is scaled to controls: 0 for no effect and ±100 for the full control effect; potency is read from the fitted curve at half-maximal effect.

SMILES | FMDV antiviral | Giardia FBPA inh-1 | VACV Venus inh | VACV mCherry inh | Giardia growth | Mammal cell tox | Giardia FBPA inh-2 | Rabbit aldolase | GAPDH coupling
Cc1ccc(NC(=S)Nn2cnnc2)cc1 | -9% | 16µM* | . | . | ? | 7% | 4% | 7% | 18%
CCC1CCCCN1S(=O)(=O)c1ccc(C(=O)Nc2nnc(C3CC3)o2)cc1 (configuration not stated) | -8% | 25µM* | -17% | ? | 11%[10.4 µM] | -16% | 6% | 13% | 7%
CCCCC[C@H](O)/C=C/C=C\C/C=C\C/C=C\CCCC(=O)O | . | 2% | . | . | . | . | . | . | .
C=CCn1c2ccccc2c2nnc(SCC(=O)Nc3cc(C)on3)nc21 | -24% | -2% | -27% | . | . | . | . | . | .
Cc1ccc(C(=S)N2CCN(Cc3ccccc3)CC2)cc1 | -27% | 16µM* | -1% | ? | ? | 9% | -6% | 9% | -16%
O=C(Nc1nc2ccc(F)cc2s1)c1nc(S(=O)(=O)Cc2ccccc2F)ncc1Cl | ? | . | -19% | -24% | . | . | . | . | .
CCOC(=O)C1=C(C)NC2=C(C(=O)C(C(=O)OCC)C(c3ccco3)C2)C1c1ccccc1C (configuration not stated) | . | . | -24% | -22% | . | . | . | . | .
CC1(c2ccccc2)OC(C(=O)O)=CC1=O (configuration not stated) | -11% | . | . | . | . | . | . | . | .
Cc1ccc(CN2CCN(C(=O)c3ccncc3)CC2)cc1 | -7% | 18µM* | -5% | i | 2% | 3% | 6% | 7% | 7%
COc1ccccc1C1CN(CCNC(=O)c2ccccc2Cl)Cc2ccccc2O1 (configuration not stated) | 8% | . | -16% | i | . | . | . | . | .
CC(CN1CCCC1)OC(=O)c1cccc(F)c1 (configuration not stated) | -4% | 18µM* | . | . | 9%[10.4 µM] | 18% | 11% | 13% | -8%
Cc1ccc(C(=O)Nc2cccc(C(F)(F)F)c2)cc1NC(=O)c1c[nH]c2cc(C(F)(F)F)ccc2c1=O | 39% | . | -8% | -11% | . | . | . | . | .
CC1CCN(c2ccc(/C=N\Nc3nncn3N)cc2[N+](=O)[O-])CC1 | -18% | 11µM* | ? | ? | 11µM* | 15% | ? | -25% | ?
Cc1ccc(S(=O)(=O)/N=C2/C=C(Sc3ncn[nH]3)C(=O)c3ccccc32)cc1 | -25% | 0.45µM* | 7.1µM* | 2.8µM* | 7.1µM* | 20µM* | 2.5µM* | 10µM* | 3.2µM*
O=C(NCC1Cc2cccc(-c3ccccn3)c2O1)c1cnn2cccnc12 (configuration not stated) | 3% | . | -15% | -21% | . | . | . | . | .
Clc1cccc[n+]1CCc1ccccc1 | . | . | -8% | -12% | . | . | . | . | .
O=C(NCCc1c[nH]c2ccccc12)/C(=C\c1cccnc1)NC(=O)c1ccco1 | -26% | 4% | -7% | -11% | . | . | . | . | .
O=C(NNC(=O)c1cnccn1)c1ccc(Cl)cc1 | 7% | 13µM* | 6% | ? | -5%[10.4 µM] | -4% | -5% | 5% | 3%
COc1ccc2c(c1)-c1nc(-n3ncc(C(=O)N(C)CCO)c3C3CC3)ncc1CC2 | 35% | . | -14% | -16% | . | . | . | . | .
O=C(CSc1ccccc1)Nc1nnc(C2CC2)s1 | 0% | 14µM* | -3% | i | ? | 9% | 1% | 9% | 7%
O=C1CCn2c1c(O)c1ccccc1c2=O | -11% | . | -1% | -19% | . | . | . | . | .
COC/C=C/C1=CC2=CC(=O)C(C)(OC(=O)c3cnc4ccccc4n3)C(=O)C2=CN1Cc1ccccc1 (configuration not stated) | 14µM* | 2.2µM* | ? | -19% | -20%[38.3 µM] | -8% | ? | ? | 25µM*
Cn1c(=O)c2ccccc2n2c(=S)[nH]nc12 | -3% | 16µM* | -4% | -4% | 23% | 11% | 12% | 3% | 9%
COc1cc(CN2CCN(C(=O)c3ccccc3F)CC2)cc(OC)c1OC | -6% | 28µM* | . | . | 1%[10.4 µM] | -13% | 0% | 8% | 11%
CC(Sc1ncnc2sccc12)C(=O)Nc1ccc(C(N)=O)cc1 (configuration not stated) | -7% | 4% | . | . | . | . | . | . | .
